Screens as filed in PubChem.
Shown are actives, neighbours in structure and some others; about 7.9% of the full set was active somewhere.
KB-3-1 tox = KB-3-1 parental cell cytotoxicity. KB-3-1 viability, CellTiter-Glo ATP luminescence, 72 h. Potency, µM (top dose mostly 46.1 µM), actives largely listed as cytotoxic. 400,000 compounds, 1.4% hits; further: on the % scale 0 is the no-effect control and ±100 the full control effect; nearly all actives have a fitted effect of over 60% in size
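Cytotoxicity measured as CellTiter-Glo luminescence after 72 h at 37 C. Compound titrations were pinned onto drug-naive KB-3-1 parental adenocarcinoma cells grown in DMEM with 10% FBS, and normalized data fitted to concentration-response curves.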
KB-V1 cytotox = KB-V1 MDR subline cytotoxicity; Potency, µM (top dose mostly 46.1 µM), usual class: cytotoxic; KB-V1 MDR cells viability, CellTiter-Glo, 72 h; 400,000 compounds, 3.4% hits; further: on the % scale 0 is the no-effect control and ±100 the full control effect; nearly all actives have a fitted effect of over 60% in size
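KB-V1 MDR subline cells in DMEM (phenol-red free, 10% FBS) exposed to compounds in qHTS concentration series for 72 h at 37 degrees C. Viability read by CellTiter-Glo luminescence; concentration-effect curves fitted after normalization and correction.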
HT1080NT lethal = kills 2HG-producing HT-1080-NT fibrosarcoma cells | 360,000 compounds, 1.6% hits | HT-1080-NT fibrosarcoma viability, CellTiter-Glo ATP luminescence, 48 h | AID 686970 | Potency, µM (titrated, usually from 46.1 µM), inactives show top-dose activity, negative = less viability, actives largely listed as cytotoxic;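 further: NT is the 2HG producing partner of a matched IDH1 knockdown line; 0% = DMSO-treated cells and -100% = media-only wells without cells; nearly all actives have a fitted effect of over 55% in size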
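Viability by CellTiter-Glo luminescence after 48 h compound exposure at 37C of HT-1080-NT cells (750/well, RPMI, 5% FBS). % activity scaled between DMSO wells and medium-only wells, then curve-fitted and categorized by curve class.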
MCF10A rerep = inducers of DNA re-replication in MCF 10A breast cells | MCF 10A DNA re-replication, Hoechst nuclear intensity, 48 h | Potency, µM (top dose mostly 46.1 µM), inactives show at the top dose activity, positive = re-replication, most hits filed as activators | 350,000 compounds, 2.9% hits | AID 624296; further: % of control where 0% means no effect; nearly all actives have a fitted effect of over 50% in size
HT1080 IDH1KD tx = HT-1080 IDH1 knockdown cell toxicity (counter line); Potency, µM (series often up to 46.1 µM), inactives show top-dose activity, negative = toxicity, hits mostly cytotoxic; HT-1080 IDH1 knockdown viability, ATP luminescence, 48 h; 360,000 compounds, 2% hits;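 further: 0% = DMSO wells and -100% = cell-free medium wells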
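Luminescent ATP read-out (CellTiter-Glo, 10 min at room temperature) after 48 h compound exposure at 37 °C gave viability of IDH1-knockdown HT-1080 cells. Activity was normalised to DMSO and cell-free wells, then fitted as concentration-response curves.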
SW480 rereplic = inducers of DNA re-replication in SW480 colon cancer cells | SW480 DNA re-replication, Hoechst DNA content imaging, 48 h | Potency, µM (top dose mostly 46.1 µM), for inactives: at the top dose re-replication activation, actives largely listed as activators | 340,000 compounds, 1.8% hits | AID 624297; further: % of control where 0% means no effect; nearly all actives have a fitted effect of over 55% in size
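First, 250 cells per well were seeded. Next, compound or vehicle (23 nL) was pinned in, plates sat 48 hr at 37 C. Finally Hoechst was added for 40 min before fluorescence scanning.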
An asterisk follows results filed as active; i = inactive; ? = inconclusive; . = no result given; [ ] = dose if it differs, or a comment. The call rests on the fitted dose curve; in most records, active means well fitted curve in the direction sought with a large enough effect; inconclusive means small, poorly fitted or top-dose-only effect, or another doubt; inactive means no such curve, though single readings can be large; an effect the other way counts as inactive or inconclusive. Potency means the concentration at half of the fitted maximal effect.

SMILES	KB-3-1 tox	KB-V1 cytotox	HT1080NT lethal	MCF10A rerep	HT1080 IDH1KD tx	SW480 rereplic
O=C(NC(Cc1c[nH]c2ccccc12)C(=O)Nc1ccc(F)c([N+](=O)[O-])c1)c1cccs1 (stereo unspecified)	?	6.51µM*	?	?	?	?
CC1(C)C=Cc2cc(-c3coc4cc(O)cc(O)c4c3=O)cc(O)c2O1	i	?	-0.3%	14.6µM*	-12.0%	-8.5%
Cc1cc(C(=O)CSc2nnnn2C)c(C)n1C1CC1	i	i	19.4%	-2.0%	16.5%	5.7%
Cc1ccc(-c2csc(NC(=O)C[n+]3cc(-c4ccc(C)cc4)n4c3CCC4)n2)cc1	?	i	?	?	16.4µM*	-5.0%
COc1ccc(CC(N)c2csc(NC(=O)c3cccc(OC(F)(F)F)c3)n2)cc1 (stereo unspecified)	?	?	20.6µM*	.	20.6µM*	.
O=S(=O)(Cc1cc(Cl)nc(-c2ccncc2)n1)c1ccccc1	i	i	23.1µM*	?	?	?
CN(C)c1ccc(NC(=O)c2ccc3c(c2)nnn3C)cc1	i	i	14.1%	?	23.2%	16.4µM*
CC(NC(=O)C(=O)N1CCOCC1)C(c1cccs1)N1CCN(c2ccc(F)cc2)CC1 (stereo unspecified)	i	i	-0.6%	-2.7%	-4.0%	8.5%
CC(C)c1ccc(S(=O)(=O)N2CCN(C(C)C(=O)N3CCCC3)CC2)cc1 (stereo unspecified)	i	25.9µM*	2.7%	2.2%	-5.2%	0.3%
O=C(c1cccc(F)c1)N1CCN(c2ccc([N+](=O)[O-])c(N3CCOCC3)c2)CC1	i	i	5.0%	?	4.2%	-3.2%
O=C(Nc1cccc(S(=O)(=O)N2CCCCC2)c1)c1ccc(S(=O)(=O)C(F)F)cc1	?	7.31µM*	-0.5%	1.8%	-15.4%	-3.4%
CCC(CC)c1nn2c(N)c(/C=C3\C(C)=Nc4ccccc43)c(=O)nc2s1	i	?	-6.1%	23.1µM*	-4.7%	-5.8%
COc1ccc(C(=O)c2cnc3ccccc3c2-c2ccccc2)cc1	23.1µM*	18.4µM*	-17.6%	18.4µM*	-20.8%	?
O=C1CCCc2c1[nH]c1ccccc21	i	i	6.9%	12.8%	4.8%	-3.1%
C=C(CN(C)C)C(=O)c1ccc(C)cc1C	?	?	?	2.91µM*	5.8µM*	5.8µM*
CCN(CC)CCNC(=O)c1cc2c(-c3ccc(Cl)cc3)nn(C)c2s1	?	?	18.4µM*	31.5%	18.4µM*	?
Cc1[nH]c2ccccc2c1/C=C/c1nc2ccccc2c(=O)n1-c1ccc([N+](=O)[O-])cc1	i	?	-6.4%	11.4%	1.9%	-4.4%
O=C(CSc1nc2ccccc2s1)N1N=C(c2cccs2)CC1c1ccc(F)cc1 (stereo unspecified)	i	?	-0.6%	16.4µM*	-5.2%	0.3%
COc1ccccc1C(=O)NC(CCSC)C(=O)NCC(c1cccs1)N(C)C (stereo unspecified)	i	?	2.9%	-1.0%	4.4%	-3.5%
COC(=O)c1cc(C(=O)N2CCN(c3cccc(C)c3C)CC2)cc([N+](=O)[O-])c1	5.8µM*	i	1.84µM*	?	2.31µM*	4.11µM*
CCc1noc(C)c1C(=O)Nc1cc(S(=O)(=O)N(CC)CC)ccc1N1CCCC1	i	i	0.3%	-0.6%	4.2%	-1.4%
Cc1sc(NC(=O)c2ccco2)c(C(=O)c2ccc(Cl)cc2)c1C	?	i	9.5%	?	8.6%	-3.8%
COc1ccc(N=C2NN=C(c3c(C)[nH]c4ccccc34)CS2)cc1	?	i	?	18.4µM*	?	?
Cn1c(Oc2ccc(F)cc2)nc2c1c(=O)n(Cc1ccccc1Cl)c(=O)n2C	?	10.3µM*	.	.	.	.
COc1ccc(C(=O)NCc2cccc(Cl)c2)cc1S(=O)(=O)N1CCOCC1	i	i	0.6%	16.9%	2.7%	-6.3%
SMILES	KB-3-1 tox	KB-V1 cytotox	HT1080NT lethal	MCF10A rerep	HT1080 IDH1KD tx	SW480 rereplic
O=C(COC(=O)CNC(=O)C1CCCCC1)Nc1ccc(Br)cc1Br	i	i	-2.1%	3.6%	-1.3%	2.1%
O=C(Nc1cccc(S(=O)(=O)C(F)F)c1)c1ccc(S(=O)(=O)N2CCCCC2)cc1	?	?	?	-2.0%	?	-7.2%
O=C(Cc1ccc(-c2ccccc2)cc1)NNC(=S)NCc1ccco1	i	8.2µM*	-13.9%	?	-8.1%	1.4%
CC(=O)c1cccc(-c2ccnc3c2CC(C(=O)Nc2cccc(OC(F)(F)F)c2)O3)c1 (stereo unspecified)	i	i	?	.	16.4µM*	.
CC1CCN(CCOc2cccc(Br)c2)CC1	i	i	14.3%	10.7%	0.0%	1.1%
CCOC(=O)[C@H]1[C@H]2COc3ccc(Br)cc3[C@@H]2N2C(=O)c3ccc(C)cc3NC(=O)[C@@]12C	i	i	-11.2%	?	-14.2%	-1.9%
C/C=C(\C)CN1CCC(n2nccc2NC(=O)CCOc2ccccc2)CC1	i	i	0.5%	39.8%	-0.2%	18.4µM*
O=C(N/N=C/c1cc(Cl)cc([N+](=O)[O-])c1O)c1cccc(S(=O)(=O)N2CCOCC2)c1	?	?	16.4µM*	12.7%	?	0.1%
CCN(CC)S(=O)(=O)c1ccc(N2CCOCC2)c(NC(=O)C(=O)c2c(-c3ccccc3)cc3ccccn23)c1	i	i	8.5%	6.2%	7.6%	1.6%
CN(C)c1ccc(C(=O)N(Cc2ccccc2)Cc2ccccc2)cc1	i	i	-11.6%	0.5%	-18.5%	-19.4%
O=C(N/N=C/c1cc([N+](=O)[O-])ccc1O)c1cccc2cc[nH]c12	?	i	?	?	9.2µM*	7.31µM*
CCC(C)NC(=O)CSc1ccc(NC(C)=O)cc1 (stereo unspecified)	i	i	6.0%	-1.4%	4.2%	-4.2%
CC(C)COP(=O)(OCC(C)C)C(Nc1ccccc1)c1ccc2c(c1)OCO2 (stereo unspecified)	?	6.51µM*	-8.7%	?	-20.1%	?
COc1cc(/C=C(\C#N)c2ccccn2)ccc1OCc1ccccc1Cl	i	10.3µM*	1.7%	?	3.7%	-2.2%
Cc1ccc(N=C2S/C(=C/c3cccc(OCC(=O)O)c3)C(=O)N2C)cc1C	i	i	-4.5%	?	-7.3%	-2.7%
Cc1cccc(NC(=O)CSc2nc3ccc(NC(=O)c4ccco4)cc3s2)c1	i	i	.	.	.	.
COc1ccccc1N1CCN(C(=O)c2cc(-c3cccs3)on2)CC1	i	18.4µM*	-3.1%	12.3%	-4.6%	-6.7%
N#C/C(=C/c1ccccc1)C(=O)OCC(=O)Nc1ccccc1[N+](=O)[O-]	i	i	4.7%[9.24 µM]	7.5%	4.0%	-12.6%
O=C1NC(Cc2c[nH]c3ccccc23)C(=O)N1CCOc1ccc(F)cc1 (stereo unspecified)	i	i	-21.1%	5.5%	-1.4%	-2.8%
NC(N)=NCCCS(=O)(=O)Nc1ccc(Nc2c3ccccc3nc3cc([N+](=O)[O-])ccc23)cc1	14.6µM*	?	9.2%	3.0%	16.9%	-0.6%
